# TRHR agonist: qHTS for Small Molecule Agonists and Allosteric Enhancers of Human TRH Receptor: Primary Screen for Agonists | Thyrotropin-releasing hormone receptor (Homo sapiens), P34981 | activation, % at 2 µM | TRHR cells, calcium flux fluo-8, FDSS agonist mode | hit rate 0.18% among 360,000 | AID 493084, 2011; further: 0% is about no effect
# Target sequence (P34981 whole entry, looked up): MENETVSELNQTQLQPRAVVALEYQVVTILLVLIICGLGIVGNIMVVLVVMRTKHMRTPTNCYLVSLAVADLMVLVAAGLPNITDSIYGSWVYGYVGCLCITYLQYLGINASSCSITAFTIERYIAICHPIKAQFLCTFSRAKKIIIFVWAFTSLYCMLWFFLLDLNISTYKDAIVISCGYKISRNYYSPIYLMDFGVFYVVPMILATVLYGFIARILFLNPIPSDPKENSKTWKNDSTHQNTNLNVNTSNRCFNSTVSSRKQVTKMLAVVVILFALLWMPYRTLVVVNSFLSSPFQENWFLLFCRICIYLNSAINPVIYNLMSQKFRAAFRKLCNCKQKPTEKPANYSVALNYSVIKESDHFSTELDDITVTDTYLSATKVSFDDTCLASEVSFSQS
#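 In this calcium-flux screen, cells bearing human TRHR are dye-loaded with fluo-8, baselined for 10 cycles, then exposed to library compounds; positive kinetic calcium responses during the agonist phase mark hits, with TRH as control.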
# D1 ag: Allosteric Agonists of the Human D1 Dopamine Receptor: qHTS. HEK293 T-REx D1 cells, calcium flux, agonist mode. hit rate 1% among 360,000. activation, % at 2 µM; further: 0% is about no effect
#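 Inducible HEK293 T-REx D1 cells, force-coupled to calcium signalling, were plated at 4000 cells/well with tetracycline and held overnight at 30 C. After no-wash calcium dye loading, compound-evoked calcium rise over 180 s flagged agonists.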
# D1 potentiator: Potentiators of Human D1 Dopamine Receptor: qHTS | D(1A) dopamine receptor (Homo sapiens), P21728 | HEK293 TREx D1 cells, calcium flux, dopamine EC20 potentiation | potentiation, % at 10 µM | hit rate 0.036% among 360,000 | AID 504651, 2011; in the data active means potentiation above about 30%; further: 0% is about no effect
# TRHR PAM: qHTS for Small Molecule Agonists and Allosteric Enhancers of Human TRH Receptor: Primary Screen for Enhancers; Thyrotropin-releasing hormone receptor (Homo sapiens), P34981; TRHR cells, fluo-8 calcium fluorescence, EC20 TRH enhancement; enhancement, % at 2 µM; hit rate 0.66% among 360,000; AID 493056, 2011; in the data active means enhancement above about 30%; further: 0% is about no effect
#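 Enhancer read-out: after compound pinning and an initial kinetic agonist-mode read, an EC20 of TRH (10 nM final) was injected and fluo-8 calcium signal (Ex 480/Em 530) followed at 1 s/cycle for 100 cycles in TRHR-expressing cells.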
# D1 antag: Antagonist of Human D 1 Dopamine Receptor: qHTS; D(1A) dopamine receptor (Homo sapiens), P21728; hit rate 3.2% among 360,000; HEK293 TREx D1 cells, calcium flux, dopamine EC80; hits give low values; AID 504652, 2011; activity change, negative = inhibition, % at 10 µM; in the data active means activity change below about -30%; further: on the % scale 0 is the no-effect control and ±100 the full control effect
#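 Inducible Hek293 Trex D1 cells (tetracycline, overnight, 30 C). Calcium dye 30–90 min RT. Antagonist mode: EC80 dopamine added after 180 s compound read.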
# * marks the source's active call; other numbers are inactive results; . = not tested or not shown. In the library only some 4.7% were active in any assay of this set; here they are far more common. Unless noted, no stated cut-off is given here; in the data, active means activation above about 30%; inactive means the rest.
SMILES,TRHR agonist,D1 ag,D1 potentiator,TRHR PAM,D1 antag
COc1ccc(CCNc2nc(SCc3ccccc3Cl)nc3ccccc23)cc1OC,0,7,-2,2,16
CCc1ccc(Cn2c(CNS(=O)(=O)c3ccc4c(c3)CCCC4)nc3cccnc32)cc1,0,3,-3,-1,15
CC(C)C(=O)NC(C)C(c1cccs1)N1CCN(c2ccccc2)CC1 (stereo not given),0,-1,-5,7,22
S=C(Nc1ccc(Cl)cc1)NC1CC2CCC(C1)N2Cc1ccccc1 (stereo not given),7,52*,8,3,-43*
O=C(CSc1nccn1Cc1ccccc1)Nc1ccc2c(c1)OCO2,-1,3,-4,6,5
COc1ccc(Cn2c(=O)c3oc4ccccc4c3n(Cc3ccccc3)c2=O)cc1,0,2,-1,35*,-4
Cc1cc(C)cc(NC(=O)C(=O)NCC(c2ccc3c(c2)OCO3)N2CCN(C)CC2)c1 (stereo not given),0,26,-4,5,8
CCn1c(CSc2nc(C)cc(C)n2)nnc1SCC(=O)Nc1nc(-c2ccccc2)cs1,3,37*,0,-2,4
Cc1noc(C)c1S(=O)(=O)N(CC(=O)NCc1ccc(F)cc1)c1ccc(C(C)C)cc1,1,3,-5,-12,-35*
COc1ccccc1Cc1nc2ccccc2nc1SCC(=O)N1CCCCC1,0,1,-2,4,-2
COCCOc1cc(NC(=O)CS(=O)CC(=O)N(C)C)c(Cl)cc1Cl (stereo not given),0,3,1,-5,17
CCCN(C(=O)c1ccc2c(SCC(=O)O)c3c(nc2c1)CCC3)c1cccc(C)c1,0,0,-5,-5,-39*
CN1CCCC(CC2Oc3ccccc3Sc3ccccc32)C1 (stereo not given),2,49*,-12,8,-74*
CCCc1[nH]c(=O)c(C#N)c2c1COC(C)(C)C2,0,3,-3,2,8
COc1ccccc1CCNC(=O)c1ccc(-c2nc(CSc3ccc(C)cc3)c(C)o2)cc1,3,10,-2,3,-5
O=C(NCc1cccnc1)c1nc(-c2ccc(C(F)(F)F)cc2)no1,0,14,-6,-1,-40*
COc1cccc(C(=O)NCC(=O)OCC(=O)C(C)(C)C)c1,0,3,-2,8,2
Cc1cc(NC(=O)CSc2nc(-c3cccc(F)c3)nc3c2c(=O)n(C)c(=O)n3C)no1,0,0,-1,-2,0
O=C(OCc1cc(=O)n2nc(C3CC3)sc2n1)c1ccc(NC(=O)c2ccccc2Cl)cc1,1,8,0,-8,-28
COc1cccc(/C=N/Nc2nc(N3CCCC3)nc(N3CCCC3)n2)c1O,-1,1,1,-5,1
CSc1ccc(CCNC(=O)Cn2nc(C)n3c(cc4sccc43)c2=O)cc1,0,0,-2,-5,9
CC1CCc2sc(C(=O)Nc3ccc(N4CCOCC4)cc3)cc2C1 (stereo not given),1,4,2,17,-7
COc1cc(-c2noc(-c3ccc(NCc4ccco4)c([N+](=O)[O-])c3)n2)cc(OC)c1OC,1,6,0,0,1
Cc1occc1C(=O)Nc1cccc(C(=O)NCc2ccccc2)c1,0,6,-16,1,-40*
CCOC(=O)c1cc(-c2ccc(OC)cc2)n(CCC(=O)Nc2nc3ccc(OCC)cc3s2)c1C,0,2,-2,6,1
SMILES,TRHR agonist,D1 ag,D1 potentiator,TRHR PAM,D1 antag
CCOC(=O)C1=C(CN2CCN(c3ccccc3OC)CC2)NC(=O)NC1c1ccccc1 (stereo not given),1,2,-3,-1,-32*
COc1cc(OC)c(NS(=O)(=O)c2ccc3c(c2)CCCN3C(C)=O)cc1Cl,0,11,-6,-3,-22
O=C(O)CCC(=O)N1N=C(c2ccccc2)CC1c1ccc2nccnc2c1 (stereo not given),1,1,-4,-4,8
Cc1ccc(NS(=O)(=O)c2ccc(-n3cccn3)cc2)cc1C,1,6,-2,2,-11
CCOC(=O)C1CCN(C(=O)Cn2nc(CC)n3c(cc4occc43)c2=O)CC1,0,5,2,-7,-33*
Cc1ccc(CNCc2cccn2-c2nnc(N3CCCC3)s2)cc1,-1,24,-6,4,3
O=C(N/N=C/c1cc([N+](=O)[O-])ccc1Cl)c1cc(-c2ccccc2)nc2ccccc12,0,1,-8,-8,-47*
Nc1nonc1C(=O)N/N=C/c1cc(Br)ccc1O,45*,63*,-4,11,-3
COC(=O)C1=CO[C@@H](C)[C@H]2CN3CCc4c([nH]c5ccccc45)[C@@H]3C[C@H]12,1,0,-7,-10,-52*
COc1ccc(CNC(=O)Cc2c(C)c3c(cc(C)c4c(C)coc43)oc2=O)cc1,1,-1,3,7,4
CC(=O)N1CCc2cc(S(=O)(=O)N3CCN(S(=O)(=O)c4c(F)cccc4F)CC3)ccc21,-2,1,4,7,-6
CC(O)CN(C)CC/C=C1/c2ccccc2CSc2ccccc21 (stereo not given),2,30*,-11,-1,-72*
COc1ccc(NC(=O)CO/N=C2/CCCc3nonc32)c(OC)c1,-1,6,-2,1,-32*
CNCCC1Sc2ccccc2Oc2ccccc21 (stereo not given),1,81*,-8,12,11
COc1ccc(C(=O)N2CCCC(Nc3ccc(C)c(C)c3)C2)c(OC)n1 (stereo not given),-1,4,-1,-6,0
O=C(NCc1ccc(Cl)cc1)c1ccc(CSCc2cccc(Cl)c2)o1,3,39*,-4,-4,-16
Cc1ccc(C)c(N2CCN(C(=O)CN3C(=O)COc4ccc(S(=O)(=O)N5CCOCC5)cc43)CC2)c1,0,-2,2,4,-3
CC(=O)Nc1ccc(CN2CCN(C3CCCCC3)C(CCO)C2)cc1 (stereo not given),0,36*,-4,7,-6
O=C(COC(=O)c1ccccc1C(=O)c1ccc(Cl)c([N+](=O)[O-])c1)NC1CCCCCC1,-1,3,-5,-2,-34*
CCc1cccc(NC(=O)c2cc3c(=O)n(Cc4ccc(OC)cc4)ccc3nc2C)c1,0,3,-7,8,5
CC1CCCCN1CCNC(=O)C1CCN(S(=O)(=O)c2cccc3cccnc23)CC1 (stereo not given),0,-1,0,31*,1
COc1ccc(C(=O)Nc2ccc(N3CCCC3)cc2)cc1,0,0,4,-7,-8
Cn1c(=O)c2c(ncn2Cc2ccccc2)n(C)c1=O,1,3,5,-4,4

# High-throughput results as filed in PubChem BioAssay.
